The source of these data is PubChem BioAssay (EPA / NIEHS).

Values joined by “and” are separate entries in the source; they are usually repeats but may differ in a detail not shown here. Equal entries are not always repeated. Where a structure was tested more than once in an assay, its records may differ in their call. Active and inactive are the calls of the source. Rule for the calls: active = hit-call score of the fitted dose curve at least 0.9, where 1 is the maximum; inactive = score below 0.9.

The nature of the assay: BSK_IMphg_SRB.Mphg: Macrophage Viability Assessment in the BioMAP Diversity Plus: IMphg Assay (AID 2284295). As to conditions: primary human endothelial cells with macrophages. The method, then: BSK_IMphg is a cell-based, multiplexed-readout assay that uses venular endothelial cells and macrophages, a human vascular primary cell, with measurements taken at 24 hours after chemical dosing in a microplate: 96-well plate.BSK_IMphg_SRB.Mphg is an assay component measured in the BSK_IMphg assay. It measures […] related to cell death using Sulforhodamine staining technology.Data from the assay component BSK_IMphg_SRB.Mphg was analyzed at the endpoint, BSK_IMphg_SRB.Mphg, in the positive analysis fitting direction relative to DMSO as the negative control and baseline of activity. Using a type of viability reporter, gain or loss-of-signal activity can be used to understand protein changes. To generalize the intended target to other relatable targets, this assay endpoint is annotated to the 'cell morphology' intended target family, where the subfamily is 'cell conformation'.
The levels of cell surface (or secreted, indicated by the prefix "s") biomarker endpoints were measured by ELISA. Overt cytotoxicity to cells in confluent adherent cultures (all systems other than the BT system) was assessed by measuring total protein levels using sulforhodamine B (SRB) staining in parallel cultures at the time of biomarker measurements, indicated as SRB endpoints. For proliferation assays for adherent cell types, individual cell types are cultured at sub-confluence and relative cell numbers quantified by SRB staining at time points optimized for each system (48 h: 3C and CASM3C systems; 72 h: BT and HDF3CGF systems; 96 h: SAg system). SRB was performed by staining cells with 0.1% SRB after fixation with 10% TCA and reading wells at 560 nm.Viability and proliferation of PBMC (T cells) was quantified by Alamar Blue reduction for the SAg and BT systems. For PBMC viability (referred to as PBMC Cytotoxicity within the assay endpoint names), cells were plated (75,000/well in a 96-well plate) and then chemical samples added for 1 h before addition of activators, SEB and TSST-1 (20 ng/mL final concentration each). Cells were incubated for 90 h. Then, Alamar Blue (20 uL/well) (Invitrogen, Cat DAL1100) was added for 6 h, and the plates were read with a fluorescence microplate reader at 546/580 nm (excitation/emission). For PBMC proliferation, cells were plated and activated as above but incubated for only 16 h prior to addition of Alamar Blue. Plates were read after 6 h.
On to `C=CC(=O)OCCC(F)(F)C(F)(F)C(F)(F)C(F)(F)C(F)(F)C(F)(F)C(F)(F)C(F)(F)F`, for which the outcome was inactive.
Take `OCC(F)(F)C(F)(F)C(F)(F)C(F)(F)C(F)(F)C(F)(F)C(F)(F)C(F)(F)C(F)(F)C(F)(F)C(F)(F)F`: the AC50 is 550 nM (active) and 521 nM (active).
`O=S(=O)(O)C(F)(F)C(F)(F)C(F)(F)C(F)(F)C(F)(F)C(F)(F)C(F)(F)C(F)(F)C(F)(F)C(F)(F)F`: the AC50 is 668 nM (active) and the result was inactive.
For the compound `CN(CCO)S(=O)(=O)C(F)(F)C(F)(F)C(F)(F)C(F)(F)C(F)(F)C(F)(F)C(F)(F)C(F)(F)F`, the result was inactive.
For `O=C(O)CCC(F)(F)C(F)(F)C(F)(F)C(F)(F)C(F)(F)C(F)(F)F`, the outcome was inactive.
Turning to `O=C(O)CCC(F)(F)C(F)(F)C(F)(F)C(F)(F)C(F)(F)F`, the outcome was inactive.
The same measure, in the same setting: for `O=P(O)(O)CCC(F)(F)C(F)(F)C(F)(F)C(F)(F)C(F)(F)C(F)(F)C(F)(F)C(F)(F)F` the value was “inactive”; for `O=P(O)(O)CCC(F)(F)C(F)(F)C(F)(F)C(F)(F)C(F)(F)C(F)(F)F`, “inactive”.
Turning to `CN(Cc1cnc2nc(N)nc(N)c2n1)c1ccc(C(=O)N[C@@H](CCC(=O)O)C(=O)O)cc1`, the concentration at half-maximal activity (AC50) is 3260 nM (active) and the outcome was inactive.
With `O=C(O)C(F)(F)OC(F)(F)C(F)(F)OC(F)(F)C(F)(F)OC(F)(F)C(F)(F)C(F)(F)C(F)(F)F`, the half-maximal activity concentration (AC50) was 42.9 µM (active) and 45.1 µM (active).
Consider `O=C(CC(=O)C(F)(F)C(F)(F)C(F)(F)F)c1cccs1`, for which the AC50 was 43.1 µM (active) and 42.7 µM (active).

Usually AC50 stands for the concentration at which the activity in the assay is half-maximal.
